Rows were chosen to be rich in hits. Some 5.7% of all compounds tested hit in one or more screens of this group.
ssDAF12 agonist – S. stercoralis DAF-12 nuclear receptor activators, primary screen, cell-based, luminescence, HEK293, GRIP1 co-expression, lit1-tk-luc; HEK293 ssDAF-12/GRIP1 lit1-tk-luc reporter; % of 3 µM dafachronic acid response; 370,000 tested, 1% active; activation, % at 6.8 µM; Nuclear hormone receptor DAF-12 (Strongyloides stercoralis);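 active = activation above the mean over all tested compounds plus 3 SD, cut at about 0.9% in these data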
hcDAF-12 act – H. contortus DAF-12 nuclear receptor activators, primary screen, cell-based, luminescence, HEK293, lit1-tk-luc reporter; activation, % at 6.8 µM; 370,000 tested, 1.4% active; HEK293 hcDAF-12 lit1-tk-luc reporter; 0% DMSO, 100% Δ7-dafachronic acid; AID 652067, 2013;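 active = activation above the mean of all tested compounds plus 3 SD, cut at about 5.5% in these data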
hgDAF-12 ag – H. glycines DAF-12 receptor agonists, primary screen, cell-based, luminescence, HEK293, GAL4 fusion, UAS-luciferase; Nuclear hormone receptor DAF-12 (Heterodera glycines), GAL4 fusion; HEK293 GAL4-hgDAF12 UAS-luciferase reporter, agonist luminescence; normalized to butyrate control; activation, % at 6.8 µM; 370,000 tested, 1.8% active;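 active = activation above a cutoff set at the mean of all screened compounds plus 3 SD, cut at about 10% in these data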
DAX1 inh-1 – DAX1 (NR0B1) inhibitors, primary screen, cell-based, HEK293, Gal4-DAX1, luciferase luminescence | 340,000 tested, 0.99% active | HEK293 Gal4-DAX1 luciferase reporter | inhibition, % at 6.75 µM;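 active = inhibition above the mean over all tested compounds plus 3 SD, cut at about 4.2% in these data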;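 note: inhibition shows as a rise in luminescence from relieved DAX1 repression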
Target sequence (P51843 207-470 limits assumed): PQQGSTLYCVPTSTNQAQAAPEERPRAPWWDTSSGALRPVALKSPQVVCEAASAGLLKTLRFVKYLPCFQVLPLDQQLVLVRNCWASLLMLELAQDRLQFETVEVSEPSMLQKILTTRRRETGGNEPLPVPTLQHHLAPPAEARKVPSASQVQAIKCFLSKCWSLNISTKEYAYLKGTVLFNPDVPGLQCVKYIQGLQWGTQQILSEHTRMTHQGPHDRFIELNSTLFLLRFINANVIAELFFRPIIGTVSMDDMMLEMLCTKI
DAX1 inh-2 – DAX1 (NR0B1) inhibitors on StAR promoter, primary screen, cell-based, luminescence, SF-1 (NR5A1), full-length DAX-1; HEK293T StAR-luciferase reporter, SF-1/DAX-1 repression relief; inhibition, % at 6.8 µM; 370,000 tested, 1.1% active; AID 652010, 2013;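 active = inhibition above the mean over all tested compounds plus 3 SD, cut at about 3.6% in these data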;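 note: higher inhibition means more luminescence from relief of DAX-1 repression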
AHR act – AHR activators, primary screen, cell-based, luminescence, luciferase reporter, human. Aryl hydrocarbon receptor (Homo sapiens), P35869. AHR-responsive luciferase reporter cells. activation, % at 5 µM. 320,000 tested, 2.5% active; in the data active = activation above about 47%
Large screens that a line does not name were inactive.

COc1ccc(NC(=S)Nc2ccc(C)c(Cl)c2)cc1OC	none
CCn1c2ccccc2c2cc(NC(=O)CSc3nnc(-c4cccc(OC)c4)n3N)ccc21	AHR act 63.9
O=C(CSc1nnc(SCc2cccc3ccccc23)s1)N=Nc1c(O)[nH]c2ccccc12	none (no result: ssDAF12 agonist, hcDAF-12 act, hgDAF-12 ag, DAX1 inh-1, DAX1 inh-2)
COc1ccccc1C(=O)NCc1ccc(-c2nc3ccccc3s2)cc1	none
Brc1cc2[nH]cnc2c2ccccc12	AHR act 63
O=C(CCl)Oc1ccc2occ(C(=O)c3cccs3)c2c1	none
CC(NC(=O)C(=O)N/N=C\c1cccc([N+](=O)[O-])c1)c1ccccc1 (centres undefined)	DAX1 inh-1 5.0
COc1ccccc1CCC[C@@H](CCS(=O)(=O)C(C)C)CC1CCCCC1	ssDAF12 agonist 2.2 (no result: DAX1 inh-1, AHR act)
Cn1ccc2ccc(C3=CC(=O)C[C@H](c4ccc(F)cc4)C3)cc21	none
CCCC(=O)N1CCC1(C)C(=O)Nc1ccc2nccnc2c1 (centres undefined)	hgDAF-12 ag 11 (no result: DAX1 inh-1, AHR act)
COc1ccccc1OCc1cc(C(=O)N2CC3C[C@@H]4CC2C[C@H](C3)C4)no1	hgDAF-12 ag 12.1, DAX1 inh-2 3.7
C/C(=N\Nc1cc(-c2ccccc2)nc(-c2ccc(Br)cc2)n1)c1cccc(N)c1	AHR act 71.2
O=C1CSC(c2cccnc2)N1CC1CC1 (centres undefined)	DAX1 inh-1 4.8
Clc1ccc(-n2nnnc2-c2cnc3ccc(Cl)cc3c2-c2ccccc2)cc1	DAX1 inh-1 6.2
O=C(CSc1nnc(-c2ccccc2)n1-c1ccccc1)NN=C/C=C\c1ccccc1[N+](=O)[O-]	none (no result: DAX1 inh-1, AHR act)
C1=CCN(Cc2ccccc2)C1	none
COc1ccc(OCC(=O)Nc2ccc(C(=O)Nc3ccccc3C(=O)O)cc2)cc1	none
CNC(=O)Nc1ccc(Cl)cc1	none
CC(=O)Nc1ccc(SCC(=O)c2cc(C)n(-c3ccccc3)c2C)cc1	none
OCCNc1nc(-c2cccnc2)nc2ccccc12	none
COc1ccc(CNC(=O)CC[C@H]2O[C@@H](n3cnc4c(NC(=O)c5ccccc5)ncnc43)[C@H](O)[C@@H]2O)cc1	none (no result: DAX1 inh-1, AHR act)
CC(C)c1nnc(SCC(=O)Nc2ccc3c(c2)OCO3)n1C	none
O=C(N=Nc1c(O)n(Cc2ccccc2)c2ccccc12)c1cc2ccccc2cc1O	none
O=C(NCCc1cccs1)C1CC(c2ccc([N+](=O)[O-])cc2)=NO1 (centres undefined)	hcDAF-12 act 5.8
CC(=O)c1cccc(NC(=S)NC(=O)c2ccccc2)c1	hgDAF-12 ag 12
COc1ccccc1C=NN=Cc1ccccc1OC	ssDAF12 agonist 1.1 (no result: AHR act)
Nc1nc(OCC2CCCCC2)c2[nH]cnc2n1	AHR act 56
COc1ccc(C(=O)NC(=S)Nc2ccccc2F)cc1	hgDAF-12 ag 11
Cc1ccc(/C=N\NC(=O)c2cncc(Br)c2)o1	AHR act 64
C[C@@H]1CCCCO[C@@H](CN(C)Cc2ccncc2)[C@@H](C)CN([C@H](C)CO)C(=O)c2cc(NC(=O)c3ccccc3)ccc2O1	DAX1 inh-1 4.8 (no result: AHR act)
COc1ccc(NC(=O)CN(C)Cc2cccs2)cc1Cl	none
C[C@@H]1COc2cc(N3CCSCC3)ccc2S(=O)(=O)N1C	none (no result: DAX1 inh-1, AHR act)
COc1ccc(Cn2c(C3CC3)nc3ccc(NC(=O)C4CC4)cc3c2=O)cc1	hgDAF-12 ag 11.1
CCNC(=S)N1CCC(n2cnc3ccccc32)CC1	DAX1 inh-1 4.6
COC(=O)c1cnn(-c2nc3c(C)cccc3s2)c1C	hcDAF-12 act 5.9
c1ccc(CCNc2ncnc3c2cnn3-c2ccccc2)cc1	hgDAF-12 ag 11.9, DAX1 inh-2 3.7
CC1=C(C(=O)N(C)C)CC(CC(=O)NCCN2CCOCC2)C(=O)N1Cc1ccc(C(C)(C)C)cc1 (centres undefined)	none (no result: AHR act)
O=C(NCc1ccc(F)cc1)N1[C@H]2CC[C@@H]1C=C(c1ccc(F)cc1OCc1ccccc1)C2	none (no result: AHR act)
